Assay [1] concerns Plasmodium falciparum Sir2 (PF13_0152, Sir2A). The assay can be described thus: Plasmodium falciparum Sir2A binding compounds – biochemical, small-molecule microarray, 635 nm fluorescence, primary screen (AID 1098).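 Also: score merges spot fluorescence intensity with its signal-to-noise ratio.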 To be noted: fluorescence 635 nm, higher = more signal.
The nature of assay [2]: probe aDKK1 binding to arrayed compounds – biochemical, biotinylated probe, 635/667 nm fluorescence, primary screen (AID 1099).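 Also: score merges 667nm spot fluorescence with signal to noise across triplicate slides.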 To be noted: small-molecule microarray, higher = more signal.
Assay [3] can be described thus: probe aCHRDL2 binding to arrayed compounds – biochemical, biotinylated probe, 635/667 nm fluorescence, primary screen (AID 1100). To be noted: small-molecule microarray, higher = more signal.
The nature of assay [4]: change in splice reporter luminescence, either direction, cell-based, HEK293, spliceosome inhibition project, primary screen (AID 1101).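 Also: HEK293 cells carrying a splicing-competent luciferase reporter gene; test concentration not given here.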 The note with it: HEK293 splicing luciferase reporter, 24 h, higher = more signal, called active from +8 up or from −8 down.
Assay [5] has as its target Fibroblast growth factor 10 (Homo sapiens) (UniProt O15520). The assay is described as follows: compounds binding fibroblast growth factor 10 – biochemical, small-molecule microarray, 635 nm fluorescence, primary screen (AID 1102). To be noted: FGF10 binding, fluorescence 635 nm, higher = more signal.
The test system of assay [6] is glycogen synthase kinase-3 (GSK3A per assay name; protocol says GSK3B). The assay is described as follows: compounds binding glycogen synthase kinase-3 – biochemical, small-molecule microarray, 635 nm fluorescence, GSK3A, primary screen (AID 1103). Also: the record names both GSK3A and GSK3B. To be noted: fluorescence 635 nm, higher = more signal.
In assay [7] the target is Epidermal growth factor receptor (Homo sapiens) (UniProt P00533). The assay is described as follows: compounds binding epidermal growth factor receptor – biochemical, small-molecule microarray, 635 nm fluorescence, primary screen (AID 1104).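 Also: score merges 667 nm emission intensity with spot signal to noise over triplicate slides.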 The note with it: EGFR binding, higher = more signal.
Assay [8] deals with Follistatin-related protein 3 (Homo sapiens) (UniProt O95633). The assay can be described thus: compounds binding follistatin-related protein 3 – biochemical, small-molecule microarray, 635 nm fluorescence, primary screen (AID 1105).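 Also: score merges emission near 667 nm and signal to noise per printed spot across three slides.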 To be noted: FSTL3 binding, higher = more signal.
The target of assay [9] is Dickkopf-related protein 1 (Homo sapiens) (UniProt O94907). The assay is described as follows: small molecules binding DKK1 protein – biochemical, small-molecule microarray, 635 nm fluorescence scan, primary screen (AID 1106).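 Also: score merges emission near 667 nm with signal to noise over three replicate slides.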 To be noted: higher = more signal.
The subject of assay [10] is Inhibin beta A chain (activin A). The assay can be described thus: small molecules binding activin A – biochemical, small-molecule microarray, 635 nm fluorescence scan, primary screen (AID 1107).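 Also: mouse activin A protein probed at 4.33 µg/mL on printed slides; score merges bound-protein fluorescence near 667 nm with spot signal-to-noise.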 To be noted: INHBA, higher = more signal.
Assay [11] concerns Human papillomavirus type 1a protein E7 (residues 44-93). The assay can be described thus: small molecules binding HPV E7 44-93 – biochemical, small-molecule microarray, residues 44-93, 635 nm fluorescence, primary screen (AID 1108).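 Also: E7 fragment applied at 1 µg/mL in TBST for 1 h at 4 C; score combines spot fluorescence with its signal to noise ratio.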 The note with it: fluorescence 635 nm, higher = more signal.
Assay [12] can be described thus: hepatitis C replication reporter changes, two-sided – Huh7 cells, luciferase reporter, HCV replication inhibitor project, primary screen (AID 1109).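 Also: huh7 hepatoma cells harbouring a luciferase neomycin HCV replicon reporter; luciferase luminescence as measure of HCV replicon replication; test concentration not given here.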 To be noted: Huh7 HCV replicon luciferase reporter, 48 h; higher = more signal. For orientation: Reporter assays use an easily measured gene product as a stand-in for the process of interest.
Assay [13] addresses Left-right determination factor 2 (Homo sapiens) (UniProt O00292). The assay can be described thus: small molecules binding LEFTY2 protein – biochemical, small-molecule microarray, 635 nm fluorescence scan, primary screen (AID 1110). The note with it: higher = more signal.
Assay [14] has as its target Calmodulin-1 (Homo sapiens) (UniProt P0DP23). The assay can be described thus: small molecules binding calmodulin-1 with EGTA – biochemical, small-molecule microarray, Cy5-labelled CALM1, profiling panel (AID 1111).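 Also: labelled calmodulin applied in Tris saline Tween buffer holding calcium plus EGTA and DTT.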 To be noted: Cy5-CALM1 binding fluorescence, higher = more signal.
The target is the same in assay [15]. The assay can be described thus: small molecules binding Ca-loaded calmodulin-1 – biochemical, small-molecule microarray, Cy5-labelled CALM1, plus calcium, artefact control for SMM control-protein annotation, profiling panel (AID 1112).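 Also: score merges spot fluorescence with signal to noise from triplicate slides.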 To be noted: Cy5-CALM1 binding fluorescence, higher = more signal.
The nature of assay [16]: probe aWnt5a binding to arrayed compounds – biochemical, biotinylated probe, 635/667 nm fluorescence, primary screen (AID 1113).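 Also: score merges 667 nm fluorescence intensity with signal-to-noise per printed feature.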 The note with it: small-molecule microarray, higher = more signal.
A short description of assay [17]: probe aShh binding to arrayed compounds – biochemical, biotinylated probe, 635/667 nm fluorescence, primary screen (AID 1114).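 Also: probe is biotin-labelled aShh protein from a stem cell growth factor screen; measures binding of labelled protein to compounds printed on the slide; score merges feature fluorescence at 667 nm with signal-to-noise.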 To be noted: small-molecule microarray, higher = more signal.
Assay [18] can be described thus: probe aNog binding to arrayed compounds – biochemical, biotinylated probe, 635/667 nm fluorescence, primary screen (AID 1115).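 Also: probe is biotinylated aNog protein used at 0.15 µg/mL for 1 h at 4 C; z-score combines 667 nm fluorescence of each spot with its signal to noise.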 To be noted: small-molecule microarray, higher = more signal.
Assay [19] has as its target Torsin-1A-interacting protein 1 (Homo sapiens) (UniProt Q5JTV8). The assay is described as follows: compound microarray binding of lysate hLAP1 – cell lysate, small-molecule microarray, COS7 lysate, 635/667 nm fluorescence, primary screen (AID 1116). To be noted: 635 nm fluorescence, higher = more signal.
For assay [20], the target named is Alpha-bungarotoxin (Bungarus multicinctus) (UniProt P60615). The assay can be described thus: compounds binding labelled alpha-BTX control protein – biochemical, small-molecule microarray, Alexa647 label, 635/667 nm fluorescence, artefact control for SMM control protein annotation, profiling panel (AID 1117). The note with it: alpha-BTX-A647 binding fluorescence, higher = more signal.

We go through 5 compounds from PubChem BioAssay.

Active and inactive are the calls of the source.

Sequence of Epidermal growth factor receptor (Homo sapiens) (P00533 whole entry, looked up): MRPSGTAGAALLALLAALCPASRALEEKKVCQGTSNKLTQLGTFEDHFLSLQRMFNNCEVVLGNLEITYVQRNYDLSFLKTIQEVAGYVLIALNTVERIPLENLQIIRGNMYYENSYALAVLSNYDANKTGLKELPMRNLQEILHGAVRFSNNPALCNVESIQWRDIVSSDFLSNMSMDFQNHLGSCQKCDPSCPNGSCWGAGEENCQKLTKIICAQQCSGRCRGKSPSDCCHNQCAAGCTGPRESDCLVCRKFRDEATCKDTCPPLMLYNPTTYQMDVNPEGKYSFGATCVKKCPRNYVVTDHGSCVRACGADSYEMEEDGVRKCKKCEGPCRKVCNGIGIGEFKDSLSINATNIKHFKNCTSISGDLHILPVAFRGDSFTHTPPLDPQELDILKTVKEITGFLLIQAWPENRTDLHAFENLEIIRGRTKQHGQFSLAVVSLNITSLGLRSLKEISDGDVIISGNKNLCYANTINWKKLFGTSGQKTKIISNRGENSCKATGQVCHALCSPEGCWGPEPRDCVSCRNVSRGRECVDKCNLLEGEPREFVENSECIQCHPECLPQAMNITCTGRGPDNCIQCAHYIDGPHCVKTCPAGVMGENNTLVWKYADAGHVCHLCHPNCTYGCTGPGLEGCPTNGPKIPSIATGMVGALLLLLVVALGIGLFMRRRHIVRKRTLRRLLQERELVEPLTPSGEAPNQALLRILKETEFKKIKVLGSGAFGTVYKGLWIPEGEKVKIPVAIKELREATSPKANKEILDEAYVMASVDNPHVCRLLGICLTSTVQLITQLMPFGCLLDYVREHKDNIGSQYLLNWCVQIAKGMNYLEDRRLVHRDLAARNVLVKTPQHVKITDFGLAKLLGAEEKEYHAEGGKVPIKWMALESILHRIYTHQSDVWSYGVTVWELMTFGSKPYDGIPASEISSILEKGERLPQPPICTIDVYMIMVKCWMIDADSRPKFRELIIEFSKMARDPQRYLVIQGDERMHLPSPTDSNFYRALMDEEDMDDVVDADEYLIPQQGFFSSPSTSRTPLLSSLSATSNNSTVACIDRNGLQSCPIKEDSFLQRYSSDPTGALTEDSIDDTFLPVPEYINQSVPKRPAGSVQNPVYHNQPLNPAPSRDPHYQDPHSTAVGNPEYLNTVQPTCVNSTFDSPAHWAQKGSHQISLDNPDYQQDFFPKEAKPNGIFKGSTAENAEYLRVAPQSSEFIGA
Sequence of Torsin-1A-interacting protein 1 (Homo sapiens) (Q5JTV8 whole entry, looked up): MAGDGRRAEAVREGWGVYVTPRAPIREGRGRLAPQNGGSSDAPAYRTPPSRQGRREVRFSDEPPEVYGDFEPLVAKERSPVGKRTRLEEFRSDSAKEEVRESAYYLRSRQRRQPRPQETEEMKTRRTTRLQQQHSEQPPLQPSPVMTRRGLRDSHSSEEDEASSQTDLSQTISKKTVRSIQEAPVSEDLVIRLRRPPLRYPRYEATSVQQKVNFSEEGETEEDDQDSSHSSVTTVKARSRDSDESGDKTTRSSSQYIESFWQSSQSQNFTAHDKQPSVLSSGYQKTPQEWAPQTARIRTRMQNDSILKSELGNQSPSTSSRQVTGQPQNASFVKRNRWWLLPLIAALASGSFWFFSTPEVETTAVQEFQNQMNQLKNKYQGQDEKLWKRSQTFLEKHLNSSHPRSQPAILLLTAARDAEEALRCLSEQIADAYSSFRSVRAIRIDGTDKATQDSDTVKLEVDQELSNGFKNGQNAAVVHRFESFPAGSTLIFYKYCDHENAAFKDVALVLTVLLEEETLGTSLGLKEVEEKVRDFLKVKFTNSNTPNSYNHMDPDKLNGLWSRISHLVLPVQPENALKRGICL
Sequence of Dickkopf-related protein 1 (Homo sapiens) (O94907 whole entry, looked up): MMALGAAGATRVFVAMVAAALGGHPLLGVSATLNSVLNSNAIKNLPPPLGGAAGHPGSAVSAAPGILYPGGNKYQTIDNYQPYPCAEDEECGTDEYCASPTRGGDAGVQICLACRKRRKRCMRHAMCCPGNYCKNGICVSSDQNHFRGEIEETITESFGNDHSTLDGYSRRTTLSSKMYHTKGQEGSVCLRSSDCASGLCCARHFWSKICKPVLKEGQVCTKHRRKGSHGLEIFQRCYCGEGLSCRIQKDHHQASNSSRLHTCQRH
Sequence of Follistatin-related protein 3 (Homo sapiens) (O95633 whole entry, looked up): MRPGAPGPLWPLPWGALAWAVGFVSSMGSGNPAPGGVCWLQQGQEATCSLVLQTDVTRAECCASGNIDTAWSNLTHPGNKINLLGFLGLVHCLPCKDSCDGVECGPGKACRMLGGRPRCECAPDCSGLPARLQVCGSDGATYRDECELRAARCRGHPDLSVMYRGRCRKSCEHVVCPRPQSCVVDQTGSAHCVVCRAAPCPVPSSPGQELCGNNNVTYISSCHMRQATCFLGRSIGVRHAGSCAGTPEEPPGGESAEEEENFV
Sequence of Fibroblast growth factor 10 (Homo sapiens) (O15520 whole entry, looked up): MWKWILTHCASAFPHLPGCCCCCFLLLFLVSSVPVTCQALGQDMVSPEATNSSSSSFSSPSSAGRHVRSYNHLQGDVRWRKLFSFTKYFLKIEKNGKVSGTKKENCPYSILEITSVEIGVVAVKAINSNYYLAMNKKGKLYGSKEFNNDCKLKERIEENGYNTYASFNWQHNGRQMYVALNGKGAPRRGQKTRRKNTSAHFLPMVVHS
Sequence of Left-right determination factor 2 (Homo sapiens) (O00292 whole entry, looked up): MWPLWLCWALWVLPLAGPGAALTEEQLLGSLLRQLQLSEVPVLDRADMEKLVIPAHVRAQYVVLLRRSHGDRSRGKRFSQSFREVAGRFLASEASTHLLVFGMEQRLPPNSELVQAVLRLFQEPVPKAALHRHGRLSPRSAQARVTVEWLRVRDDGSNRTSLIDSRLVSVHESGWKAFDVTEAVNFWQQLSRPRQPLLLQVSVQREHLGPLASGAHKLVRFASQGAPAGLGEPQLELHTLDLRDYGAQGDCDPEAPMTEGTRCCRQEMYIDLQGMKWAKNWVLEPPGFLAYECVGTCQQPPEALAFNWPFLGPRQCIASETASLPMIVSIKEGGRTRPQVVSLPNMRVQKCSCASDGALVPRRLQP
Sequence of Alpha-bungarotoxin (Bungarus multicinctus) (P60615 whole entry, looked up): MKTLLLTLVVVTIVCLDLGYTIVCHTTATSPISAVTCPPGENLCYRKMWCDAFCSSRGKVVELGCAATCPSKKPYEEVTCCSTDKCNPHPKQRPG

For the compound `CC(C)(C)OC(=O)CC[C@@]12N=C(c3ccc(OCCCO)cc3)O[C@@H]1c1ccccc1CN(Cc1ccccc1)C2=O`, the composite z-score in assay [1] came to 1.39; in assay [2] it was 0.578; in assay [3] it was 0.505; in assay [5], 1.14; in [6], 1.19; in [7], 0.12. Moreover, the composite z-score is 0.459 in assay [8]; 0.388 in assay [9]; 0.682 in assay [10]; 0.33 in assay [11]; -0.152 in assay [13]; 0.927 in assay [14]. The composite z-score in [15] is 0.368; in assay [16], -0.0981; in assay [17], 1.23; in [18], 0.36; in [19] it was 0.886; in [20], 0.941. For the same compound, the results for the z-score in assay [4] and in assay [12] were -0.0992 (inactive) and -2.92, respectively.
Take `COCCOC(=O)N1C(=O)[C@@]2(c3cc(C#CC4(O)CCCCCC4)ccc31)[C@H](c1ccc(O)cc1)N1[C@H](c3ccccc3)[C@H](c3ccccc3)OC(=O)[C@H]1[C@@H]2C(N)=O`: the composite z-score came to 0.98 in [1]; 0.106 in [2]; 0.375 in assay [3]; 0.744 in assay [5]; 0.0417 in assay [6]; 0.0818 in [7]. Besides, the composite z-score was 0.585 in [8]; 0.577 in assay [9]; 0.311 in assay [10]; 1.06 in assay [11]; -0.0539 in assay [13]; 2.23 in assay [14]. Further, the composite z-score in [15] is 0.0903; in assay [16], 0.0719; in [17], -0.223; in assay [18], 0.725; in assay [19], 0.852; in [20], 1.97. The results for the z-score in assay [4] and in assay [12] were -0.652 (inactive) and -0.0511, respectively.
On to `O=C1N(CCS(=O)(=O)c2ccccc2)Cc2ccccc2[C@@H]2OC(c3ccc(OCCCO)cc3)=N[C@]12Cc1ccccc1`, for which the composite z-score was 1.61 in assay [1]; 1.22 in assay [2]; 1.14 in assay [3]; 1.37 in assay [5]; 1.33 in [6]; 0.267 in [7]. Further, the composite z-score in assay [8] is 1.33; in assay [9], 0.797; in [10] it was 0.49; in assay [11], 0.427; in assay [13] it was 0.533; in [14], 1.88. Besides, the composite z-score was determined as 0.189 in assay [15]; 0.0614 in assay [16]; 0.191 in assay [17]; 0.998 in assay [18]; 1.16 in [19]; 2.73 in assay [20]. Moreover, the z-score was -0.127 (inactive) in [4] and -1.4 in [12].
Consider `COc1ccc([Si](C)(C)[C@@H]2[C@@H](CCn3cc(CCO)nn3)O[C@]3(C(=O)N(Cc4ccc(N5C(=O)c6cccc7cccc5c67)cc4)c4ccccc43)[C@H]2C)cc1`, for which the composite z-score in assay [1] stood at 0.831; in assay [2], 0.134; in [3] it was 0.207; in assay [5], 0.266; in assay [6], 0.0923; in assay [7], 0.248. Moreover, the composite z-score turned out to be 0.334 in assay [8]; 0.258 in assay [9]; 0.581 in assay [10]; 0.119 in [11]; 0.316 in assay [13]; 1.22 in assay [14]. Further, the composite z-score in assay [15] was 0.863; in assay [16] it was -0.0459; in assay [17], 0.112; in assay [18] it was -0.284; in [19], 0.758; in [20], 1.6. Moreover, the z-score in assay [4] was -2.39 (inactive); in assay [12], -5.16.
With `CO[C@H]1O[C@H](CO)[C@@H](OC(=O)Nc2ccccc2)[C@H](OC(=O)Nc2ccccc2-c2ccccc2)[C@H]1OC(=O)Nc1ccccc1-c1ccccc1`, the composite z-score in assay [1] is 1.79; in assay [2] it was 0.834; in assay [3], 0.91; in [5], 0.626; in assay [6], 1.31; in assay [7], -0.165. Moreover, the composite z-score was 0.824 in assay [8]; 0.482 in assay [9]; 0.0315 in assay [10]; 1.36 in assay [11]; 0.152 in assay [13]; 2.18 in assay [14]. For the same compound, the composite z-score in [15] is 0.438; in [16], -0.0735; in [17] it was 0.366; in assay [18], 0.767; in assay [19], 2.08; in assay [20], 2.54. Moreover, the results for the z-score in assay [4] and in assay [12] were -2.83 (inactive) and -3.9, respectively.
